Experiment in all cases: qHTS profiling for inhibitors of Plasmodium falciparum proliferation (AID 504749); further: nearly all actives have a fitted effect of over 60% in size
Settings in all cases: P. falciparum in erythrocytes, SYBR Green DNA, 72 h; series mostly up to 28.7 µM
For orientation: qHTS replaces the single test concentration by a dilution series.

One assay deals with CP269. In outline: (§1)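 Three-day growth assay of blood-stage parasites in erythrocytes (0.3% parasitemia, 2.5% hematocrit) at 37 C, 5% CO2, quantified by SYBR Green DNA staining after overnight detergent lysis.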
In the next assay the test system is CP286. In outline:
as §1

The next assay has as its system CP291. Put shortly:
as §1

Another assay has as its system CP297. In outline: as §1
For another assay, the system named is CP305. In outline: as §1
The next assay has as its system CP315. In outline: as §1
The test system of another assay is CP325. In outline: as §1
Another assay has as its system CP329. In outline: as §1
The test system of the next assay is CP335. In outline:
as §1

For the next assay, the system named is DFO2036. Put shortly:
as §1

A further assay deals with DIV14. Put shortly: as §1
Another assay concerns DIV17. In outline:
as §1

The subject of a further assay is DIV30. In outline:
as §1

Another assay relates to Dd2. Put shortly:
as §1

For the next assay, the system named is ECU. Put shortly: as §1
The test system of the next assay is FAB9. Put shortly: as §1
The subject of another assay is GB4. Put shortly:
as §1

The test system of another assay is HB3. Put shortly: as §1
The next assay has as its system ICS. In outline:
as §1

The next assay concerns JCK. In outline:
as §1

Records with an inconclusive call do not appear. Active and inactive are the calls of the source. The call rests on the fitted dose curve; in most records, active means well fitted inhibition curve with a large enough effect; inconclusive means small, poorly fitted or top-dose-only effect; inactive means flat fitted curve, though single readings scatter.
Potency means the concentration at half of the fitted maximal effect.

For the compound `Cc1ncc(CNC(=O)N(CCCl)N=O)c(N)n1`, the Potency result in the assay on CP269, in the assay on CP286, in the assay on CP291, with CP297, with CP305 and in the assay with CP315 was “inactive” in each case. Besides, the Potency result in the assay with CP325, in the assay with CP329, in the assay with CP335, in the assay with DFO2036, in the assay on DIV14 and with DIV17 was “inactive” each time. Besides, the Potency entry with DIV30, in the assay on Dd2, in the assay on ECU, in the assay on FAB9, in the assay with GB4 and in the assay with HB3 was “inactive” each time. For the same compound, the Potency result in the assay on ICS and in the assay on JCK was “inactive” throughout.

On to `CC(=O)[C@H]1CC[C@H]2[C@@H]3CC[C@H]4C[C@](C)(O)CC[C@]4(C)[C@H]3CC[C@]12C`, for which the Potency result with CP269, with CP286, in the assay with CP291, with CP297, in the assay on CP305 and in the assay on CP315 was “inactive” in each case. Also, the Potency result in the assay with CP325, with CP329, in the assay with CP335, with DFO2036, with DIV14 and with DIV17 was “inactive” throughout. Moreover, the Potency result in the assay with DIV30, in the assay on Dd2, in the assay on ECU, with FAB9, in the assay on GB4 and in the assay on HB3 was “inactive” in each case. Further, the Potency entry in the assay with ICS and with JCK was “inactive” throughout.

Regarding `O=C(NC(O)C(Cl)(Cl)Cl)NC(O)C(Cl)(Cl)Cl` (configuration not stated), the Potency result with CP269, with CP286, in the assay with CP291, with CP297, in the assay on CP305 and in the assay with CP315 was “inactive” each time. Moreover, the Potency result with CP325, with CP329, in the assay on CP335, with DFO2036, in the assay with DIV14 and in the assay with DIV17 was “inactive” each time. The Potency entry in the assay with DIV30, in the assay with Dd2, in the assay with ECU, with FAB9, in the assay on GB4 and with HB3 was “inactive” in each case. In addition, the Potency result in the assay with ICS and in the assay with JCK was “inactive” each time.

Regarding `NCC(O)c1ccc(O)cc1` (configuration not stated), the Potency entry in the assay on CP269, in the assay with CP286, in the assay on CP291, in the assay with CP297, with CP305 and with CP315 was “inactive” throughout. The Potency result in the assay with CP325, in the assay with CP329, in the assay with CP335, in the assay on DFO2036, with DIV17 and with DIV30 was “inactive” throughout. Further, the Potency result with Dd2, in the assay with ECU, with FAB9, in the assay on GB4, in the assay on HB3 and in the assay on ICS was “inactive” in each case. Besides, the Potency result in the assay on JCK is “inactive”.

For `CC[N+]1(C)CCCC(OC(=O)C(O)(c2ccccc2)c2ccccc2)C1` (configuration not stated), the Potency result in the assay with CP269, in the assay on CP286, with CP291, in the assay on CP297, in the assay with CP305 and in the assay with CP315 was “inactive” in each case. In addition, the Potency result in the assay on CP325, in the assay with CP329, in the assay with CP335, in the assay on DFO2036, in the assay with DIV14 and in the assay with DIV17 was “inactive” throughout. The Potency entry with DIV30, in the assay on Dd2, with ECU, with FAB9, with GB4 and in the assay with HB3 was “inactive” each time. The Potency entry with ICS and with JCK was “inactive” each time.

On to `CC1OC(C)OC(C)O1` (configuration not stated), for which the Potency result in the assay with CP269, in the assay on CP286, in the assay on CP291, in the assay with CP297, in the assay on CP305 and in the assay on CP315 was “inactive” in each case. Also, the Potency entry with CP325, in the assay on CP329, in the assay on CP335, in the assay on DFO2036, in the assay on DIV14 and with DIV17 was “inactive” in each case. In addition, the Potency result in the assay with DIV30, in the assay with Dd2, in the assay on ECU, in the assay with FAB9, with GB4 and with HB3 was “inactive” each time. Besides, the Potency result in the assay with ICS and in the assay on JCK was “inactive” in each case.

Consider `NCC(CC(=O)O)c1ccc(Cl)cc1` (configuration not stated), for which the Potency entry in the assay with CP269, in the assay with CP286, in the assay with CP291, in the assay on CP297, with CP305 and in the assay with CP315 was “inactive” each time. Moreover, the Potency entry with CP325, in the assay with CP329, in the assay with CP335, in the assay on DFO2036, in the assay on DIV14 and with DIV17 was “inactive” throughout. Moreover, the Potency result in the assay on DIV30, in the assay on Dd2, with ECU, with FAB9, in the assay on GB4 and in the assay on HB3 was “inactive” throughout. For the same compound, the Potency entry in the assay on ICS and with JCK was “inactive” throughout.

Take `C=C1CC[C@@]2(O)[C@H]3Cc4ccc(O)c5c4[C@@]2(CCN3CC2CC2)[C@H]1O5`: the Potency entry in the assay with CP269, in the assay on CP286, in the assay on CP291, with CP297, in the assay with CP305 and in the assay with CP315 was “inactive” in each case. For the same compound, the Potency result in the assay on CP325, in the assay on CP329, in the assay on CP335, in the assay on DFO2036, in the assay on DIV17 and in the assay on DIV30 was “inactive” each time. For the same compound, the Potency result in the assay with ECU, in the assay on FAB9, in the assay with HB3, in the assay with ICS and with JCK was “inactive” each time.

For `Cn1c(CCCC(=O)O)nc2cc(N(CCCl)CCCl)ccc21`, the Potency result in the assay with CP269, in the assay with CP286, with CP291, in the assay on CP297, with CP305 and in the assay on CP315 was “inactive” each time. The Potency entry with CP325, in the assay on CP329, with CP335, with DFO2036, with DIV14 and with DIV17 was “inactive” each time. Also, the Potency entry in the assay on DIV30, with Dd2, with ECU, in the assay with FAB9, with GB4 and in the assay on HB3 was “inactive” throughout. In addition, the Potency result with JCK is “inactive”.

With `Nc1ccncc1`, the Potency result in the assay with CP269, in the assay with CP286, with CP291, in the assay with CP297, in the assay on CP305 and in the assay on CP315 was “inactive” in each case. The Potency result in the assay on CP325, in the assay on CP329, with CP335, with DFO2036, in the assay with DIV14 and in the assay with DIV17 was “inactive” throughout. Also, the Potency entry in the assay with DIV30, in the assay on Dd2, with ECU, in the assay with FAB9, in the assay on GB4 and in the assay on HB3 was “inactive” throughout. Also, the Potency result in the assay with ICS and with JCK was “inactive” each time.

On to `CCOC(=O)C1(c2ccccc2)CCN(CCC(C#N)(c2ccccc2)c2ccccc2)CC1`, for which the Potency in the assay with CP269 was 4.26 µM (active); in the assay on CP286 it was 2.82 µM (active); in the assay with CP291 it was 4.26 µM (active); in the assay with CP297, 5.36 µM (active); in the assay on CP305 it was 4.78 µM (active); with CP315, 4.78 µM (active). Moreover, the Potency was 4.26 µM (active) in the assay with CP325; 3.79 µM (active) with CP329; 3.38 µM (active) in the assay on CP335; 2.82 µM (active) with DFO2036; 4.78 µM (active) in the assay with DIV14; 6.75 µM (active) in the assay on DIV17. Moreover, the Potency in the assay with DIV30 was 6.75 µM (active); in the assay on Dd2 it was 8.91 µM (active); with ECU, 3.98 µM (active); in the assay on GB4, 3.38 µM (active); in the assay with HB3, 5.01 µM (active); with ICS, 2.24 µM (active).

For `CN(C)CCc1ccc(O)cc1`, the Potency result in the assay with CP269, in the assay with CP286, in the assay with CP291, in the assay with CP297, with CP305 and with CP315 was “inactive” in each case. Further, the Potency result in the assay on CP325, with CP329, in the assay with CP335, in the assay on DFO2036, in the assay with DIV14 and in the assay on DIV17 was “inactive” in each case. For the same compound, the Potency entry in the assay with DIV30, in the assay with Dd2, in the assay with ECU, in the assay with FAB9, in the assay with GB4 and in the assay with HB3 was “inactive” each time. Moreover, the Potency entry in the assay on ICS and with JCK was “inactive” each time.

Regarding `CCC(COC(=O)c1cc(OC)c(OC)c(OC)c1)(c1ccccc1)N(C)C` (configuration not stated), the Potency result in the assay on CP269, with CP286, with CP291, with CP297, with CP305 and in the assay on CP315 was “inactive” each time. Besides, the Potency entry in the assay on CP325, in the assay with CP329, with CP335, in the assay with DFO2036, in the assay with DIV14 and in the assay on DIV17 was “inactive” each time. Besides, the Potency result in the assay on DIV30, in the assay with Dd2, in the assay on ECU, in the assay on FAB9, in the assay on HB3 and with ICS was “inactive” in each case. In addition, in the assay with JCK, the Potency result was “inactive”.

The values above are taken from PubChem BioAssay (NCATS).
